Values joined by “and” are separate entries in the source; they are usually repeats but may differ in a detail not shown here. Equal entries are not always repeated. The whole screen tested about 5,500 compounds, of which about 2,000 (36%) were called active. Another 18% or so got no clear call; they are omitted. No stated cut-off is given here; in the data, active means normalized growth mostly below about 0.91 (no sharp cut-off); inconclusive means no clear call, values can overlap the other calls; inactive means mostly above about 0.92. This is one part of the list.
Experiment: chemical genetic growth profiling, strain panel (AID 1159580);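 further: tested at 20 µM; growth read once vehicle control cultures reached saturation at 30 °C; 1 = growth at the plate median or of vehicle wells; lower values mean less growth of the strain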
Settings: S. cerevisiae deletion strains, growth OD

Measured: normalized growth

CC(C)=CCC[C@](C)(O)C1CC=C(C)CC1 (stereo partly specified)
inactive: locus YAL021C, strain ccr4, active compounds read low 0.958 | locus YAL026C, strain drs2, active compounds read low 0.987 | locus YAL030W, strain snc1, active compounds read low 0.994 | locus YBL061C, strain skt5, active compounds read low 0.98 | locus YBR009C, strain hhf1, active compounds read low 0.996 | locus YBR021W, strain FUR4, active compounds read low 0.966 | locus YBR023C, strain chs3, active compounds read low 0.981 | locus YBR171W, strain sec66, active compounds read low 0.967 | locus YBR229C, strain ROT2, active compounds read low 1.02 | locus YBR231C, strain swc5, active compounds read low 1 | locus YBR279W, strain paf1, active compounds read low 0.99 | locus YCL011C, strain gbp2, active compounds read low 0.979 | locus YCL016C, strain dcc1, active compounds read low 0.992 | locus YCL029C, strain bik1, active compounds read low 1 | locus YCL061C, strain MRC1, active compounds read low 0.982 | locus YCL069W, strain vba3, active compounds read low 0.987 | locus YCR088W, strain abp1, active compounds read low 0.986 | locus YDL005C, strain med2, active compounds read low 0.971 | locus YDL035C, strain GPR1, active compounds read low 0.984 | locus YDL040C, strain nat1, active compounds read low 1 | locus YDL074C, strain BRE1, active compounds read low 0.995 | locus YDL101C, strain DUN1, active compounds read low 1.02 | locus YDL134C, strain PPH21, active compounds read low 1.02 | locus YDL185W, strain tfp1, active compounds read low 0.987 | locus YDL192W, strain arf1, active compounds read low 0.969 | locus YDR001C, strain nth1, active compounds read low 0.994 | locus YDR069C, strain doa4, active compounds read low 0.995 | locus YDR101C, strain arx1, active compounds read low 0.976 | locus YDR137W, strain rgp1, active compounds read low 0.972 | locus YDR159W, strain sac3, active compounds read low 1 | locus YDR162C, strain NBP2, active compounds read low 1.04 | locus YDR195W, strain ref2 1 | locus YDR297W, strain sur2, active compounds read low 1.01 | locus YDR318W, strain mcm21, active compounds read low 1 | locus YDR334W, strain swr1, active compounds read low 0.985 | locus YDR335W, strain msn5, active compounds read low 0.984 | locus YDR388W, active compounds read low 1 | locus YDR392W, strain spt3, active compounds read low 0.906 | locus YDR502C, strain sam2, active compounds read low 0.973 | locus YEL003W, strain gim4, active compounds read low 0.983 | locus YEL037C, strain rad23, active compounds read low 0.978 | locus YEL061C, strain CIN8 (second series), active compounds read low 0.983 | locus YEL061C, strain CIN8, active compounds read low 1.02 | locus YER015W, strain faa2, active compounds read low 0.987 | locus YER016W, strain bim1, active compounds read low 0.987 | locus YER110C, active compounds read low 0.982 | locus YER111C, strain swi4, active compounds read low 0.969 | locus YER155C, strain BEM2 (second series), active compounds read low 0.985 | locus YER155C, strain BEM2, active compounds read low 1.02 | locus YER167W, strain BCK2, active compounds read low 1.01 | locus YFR010W, strain ubp6, active compounds read low 0.976 | locus YGL078C, strain dbp3, active compounds read low 0.97 | locus YGL086W, strain mad1, active compounds read low 0.976 | locus YGL167C, strain pmr1, active compounds read low 0.982 | locus YGL173C, strain kem1, active compounds read low 0.981 | locus YGL227W, strain vid30, active compounds read low 0.981 | locus YGL240W, strain doc1, active compounds read low 0.994 | locus YGL248W, strain PDE1, active compounds read low 1.02 | locus YGL253W, strain hxk2, active compounds read low 0.959 | locus YGR135W, strain pre9, active compounds read low 1.01 | locus YGR252W, strain gcn5, active compounds read low 0.962 | locus YHR013C, strain ard1, active compounds read low 0.997 | locus YHR027C, strain rpn1, active compounds read low 0.999 | locus YHR030C, strain SLT2, active compounds read low 1.02 and 1 | locus YHR079C, strain IRE1 (second series), active compounds read low 0.98 | locus YHR079C, strain IRE1, active compounds read low 0.988 | locus YHR094C, strain hxt1, active compounds read low 0.985 | locus YHR129C, strain ARP1, active compounds read low 1.02 | locus YHR142W, strain chs7, active compounds read low 0.953 | locus YHR200W, strain rpn10, active compounds read low 1 | locus YIL066C, strain RNR3, active compounds read low 1.02 | locus YIL073C, strain SPO22, active compounds read low 1.02 | locus YIL125W, strain kgd1, active compounds read low 0.997 | locus YIR030C, strain dcg1, active compounds read low 0.991 | locus YJL092W, strain hpr5, active compounds read low 0.958 | locus YJL095W, strain BCK1 (second series), active compounds read low 0.976 | locus YJL095W, strain BCK1, active compounds read low 1.04 and 0.993 | locus YJL115W, strain asf1, active compounds read low 0.988 | locus YJL129C, strain trk1, active compounds read low 0.973 | locus YJL134W, strain LCB3, active compounds read low 1.01 | locus YJL154C, strain vps35, active compounds read low 0.995 | locus YJL164C, strain tpk1, active compounds read low 1 | locus YJL166W, strain qcr8, active compounds read low 0.989 | locus YJL168C, strain set2, active compounds read low 0.987 | locus YJL187C, strain SWE1 (second series), active compounds read low 1.03 | locus YJL187C, strain SWE1, active compounds read low 0.987

— PubChem BioAssay AID1159580 (chemical genetic matrix, 2015)
